# Where “and” joins values, the source holds several entries; their conditions need not be identical. Equal values may be shown once. Results filed as inconclusive are left out. Where a call stands in place of a potency, no number is given. Calls of active or inactive are those of the source. The call rests on the fitted dose curve; in most records, active means well fitted cell-killing curve with a large enough effect; inconclusive means small, poorly fitted or top-dose-only effect, or effect the other way; inactive means no such curve, though single readings can be large or run the other way.
# Assay: Viability qHTS for spleen associated tyrosine kinase inhibitor (SYKi) naive MV4-11 cells (AID 1963823); further: nearly all actives have a fitted effect of over 40% in size
# Settings: MV4-11 AML viability, CellTiter-Glo luminescence, 72 h; series mostly up to 45 µM
# Text: Department of Medicine, Hematology/Oncology
# University Hospital Frankfurt, Germany.
# Trials have shown promising clinical activity of the selective SYK inhibitor entospletinib in patients with high expressing HOXA9/MEIS1 acute leukemias. As the development of resistance mechanisms is a common problem in the use of targeted drugs, we performed a chemical library screen to identify drug sensitivities in SYK inhibitor resistant AML cells. […] Glucocorticoids are potent immunosuppressants which work in part by inhibiting the transcription of cytokine genes.
# Described herein is a viability screen to look for activity in the SYK inhibitor naive cell line against four NCATS compound libraries (MIPE 5.0, NPC, NPACT, and Kinase) totaling 11372 compounds. Active hits were reacquired for confirmation and further secondary assay testing.
# SEQUENCE No. (e.g., 1, 2, 3, etc.); […] (e.g., Cells, Incubation, Reagent, etc.); VALUE; DESCRIPTION.
# 1; Media; 2uL; white, solid-bottom Corning assay plate.
# 2; Compounds; 23nL; Echo acoustic dispenser.
# 3; Cell; 5uL; 500 cells per well.
# 4: Incubation; 72hr; 37 C, 5% CO2, 95% humidity.
# 5; Reagent; 3uL; CellTiter-Glo reagent (Promega).
# 6; Incubation; 10min; room temperature.
# 7; Detection; Luminescence; ViewLux plate reader (PerkinElmer).
# NOTES (numbers refer to Sequence numbers above
# 1. Quantitative high-throughput screening (qHTS) of small molecule compounds was conducted on naive SYKi MV4-11 cell line.
# 2. Twenty-three nanoliter of small molecule compounds were added to each assay plates using the Echo acoustic dispenser (Beckman Coulter).
# 3. Cells were seeded into the assay plates at a final density of 500 cells in 5uL of media per well using the Multi-drop Combi dispenser.
# 4. Plates were covered with stainless steel gasketed lids and incubated for 72 hours at standard cell culture conditions.
# 5. Viability was assessed by adding 3uL of CellTiter-Glo detection reagent (Promega).
# 6. Plates were covered with gasket lids and incubated for 10 minutes at room temperature.
# 7. Luminescence was measured on a ViewLux plate reader (PerkinElmer).
# Potency means the concentration at half of the fitted maximal effect.
SMILES,Potency,viability (% of control)
COc1ccc(Cl)c(Nc2ncnc3cc(OCC4CCN(C)CC4)c(OC)cc23)c1,5.25 µM (active),
C=C1[C@H](OC(C)=O)[C@H]2[C@@H](OC(C)=O)[C@](C)(OC(C)=O)C[C@]2(OC(C)=O)C(=O)[C@H](C)/C=C/C(C)(C)C(=O)[C@H](OC(=O)C(C)C)[C@H]1OC(C)=O,inactive,
CC12CCC3c4ccc(OC5OC(C(=O)O)C(O)C(O)C5O)cc4CCC3C1CCC2O (stereo not given),inactive,
Cc1nc2c(-c3cnc(N)nc3)nc(N3CCOCC3)nc2n1C(C)C,0.209 µM (active),
CC(C)NCC(O)c1ccc(O)c(O)c1 (stereo not given),inactive,
COc1ccccc1O,inactive,
O=C1C[C@]23C=CCN4CCC5c6cc7c(cc6N1[C@@]5(CC2)C43)OCO7 (stereo not given in full),10.1 µM (active),
C=C1C[C@@]23CC[C@@H]4[C@](C)(C(=O)O)CCC[C@@]4(C)C2=CC[C@H]1C3,inactive,
CC[C@H](/C=C/[C@@H](C)[C@H]1CC[C@H]2[C@@H]3CC=C4C[C@@H](O)CC[C@]4(C)[C@H]3CC[C@]12C)C(C)C,,82.1% [at 4.97 µM] (inactive)
CNC1CN(c2ccc3c(=O)c(C(=O)O)cn(-c4nccs4)c3n2)CC1OC (stereo not given),0.422 µM (active),
C[C@]12CCC(=O)C=C1[C@@H](O)C[C@@H]1[C@@H]2[C@@H](O)C[C@@]2(C)[C@H]1CC[C@]2(O)C(=O)CO,inactive,
C[C@@]1(c2cc(-c3cncnc3)c(F)cc2F)CCSC(N)=N1,inactive,
COC(=O)C1=CO[C@@H](O[C@@H]2O[C@H](CO)[C@@H](O)[C@H](O)[C@H]2O)[C@@H]2[C@@](C)(O)[C@@H](O)C[C@]12O,inactive,
CCOc1cc(CNC2CCCC2)cc(Cl)c1OCc1ccc(Cl)cc1,4.61 µM (active),
O=C(O)C(=O)Nc1cccc(-c2nn[nH]n2)c1,inactive,
CNC1CCC(N(Cc2cccc(-c3ccncc3)c2)C(=O)c2sc3ccccc3c2Cl)CC1 (stereo not given),7.31 µM (active) and 5.25 µM (active),
O=C(OCc1ccccc1)c1ccccc1,inactive,
O=C(O)CC1CCC(c2ccc(NC(=O)c3nnc(Nc4ccc(F)c(F)c4)o3)cc2)CC1 (stereo not given),inactive,
C=CC(=O)Nc1cccc(Oc2nc(Nc3ccc(N4CCN(C)CC4)cc3)nc3ccsc23)c1,2.63 µM (active),
CC(C)=CCC/C(C)=C/CC/C(C)=C/COC1OC(COC2OCC(OC3OCC(O)C(O)C3O)C(O)C2O)C(O)C(OC2OC(C)C(OC3OC(C)C(OC4OCC(OC5OC(C)C(O)C(O)C5O)C(O)C4O)C(O)C3O)C(O)C2O)C1O (stereo not given),,70.7% [at 9.25 µM] (inactive)

SMILES,Potency,viability (% of control)
NC(=O)c1cnccn1,inactive,
CCCCCOC(=O)Nc1nc(=O)n([C@@H]2O[C@H](C)[C@@H](O)[C@H]2O)cc1F,inactive,
O=C(Nc1ccc2[nH]nc(-c3ccncc3)c2c1)[C@@H]1CCN(CC(=O)N2CCN(c3ccc(-c4ncccn4)cc3)CC2)C1,25.9 nM (active) and 525 nM (active),
CC1=C(CCC(C)O[C@@H]2O[C@H](CO)[C@@H](O)[C@H](O)[C@H]2O)C(C)(C)CCC1=O (stereo not given in full),inactive,
CC(C)=CCCC1(C)Oc2cc3c(c4c2C2C(O4)C(C)(O)CCC21)CN(C(CCC(=O)O)C(=O)O)C3=O (stereo not given),inactive,
Brc1ccc([C@H]2CN3CCSC3=N2)cc1,inactive,
Cc1[nH]c2ccc(F)cc2c1-c1nc2c3cccnc3c3ncccc3c2[nH]1,0.231 µM (active),
O=C1CCCc2c(O)cccc21,inactive,
CNC(=O)CN(CCN(CCN(CC(=O)[O-])CC(=O)NC)CC(=O)[O-])CC(=O)[O-].O.[Gd+3],inactive,
CC1(C(=O)Nc2ccc(F)nc2)CCCN1c1nc(Nc2cc(C3CC3)[nH]n2)c2cccn2n1 (stereo not given),1.46 µM (active),
Cc1cc(CN2CCN(c3c(Br)cnc4nc(-c5ccc(N6CCN(C)CC6)cc5)[nH]c34)CC2)no1,0.0231 µM (active),
Cc1ccc(NC(=O)c2ccc(CN3CCN(C)CC3)cc2)cc1Nc1nc(-c2cccnc2)cs1,11.6 µM (active) and 14.8 µM (active),
COC(=O)CC(C)(O)CC(=O)OCc1ccc(O[C@@H]2O[C@H](CO)[C@@H](O)[C@H](O)[C@H]2O)cc1 (stereo not given in full),inactive,
Cc1cc(NC(=O)C2=C(O)c3ccccc3S(=O)(=O)N2C)no1,inactive,
COC1OC(=O)C2=C1C1(C)CCCC(C)(C)C1CC2O (stereo not given),inactive,
CCN1CCC(n2cc(CNc3cc(Cl)c4ncc(C#N)c(Nc5ccc(F)c(Cl)c5)c4c3)nn2)CC1,13 µM (active),
Cc1noc(-c2ccc(-c3ccc(C4(C(=O)O)CC4)cc3)cc2)c1NC(=O)O[C@H](C)c1ccccc1,16.6 µM (active),
O=c1[nH]c(=O)n([C@H]2C[C@H](O)[C@@H](CO)O2)cc1C(F)(F)F,2.11 µM (active) and 1.66 µM (active),
COC1=Cc2c(nc3n(c2=O)C(C)C(=O)NC3(O)C(C)C)OC=C1 (stereo not given),inactive,
CC1(C)CCC2(C(=O)OC3OC(CO)C(O)C(O)C3O)CCC3(C)C(=CCC4C5(C)CCC(OC6OC(C(=O)O)C(OC7OC(CO)C(O)C(O)C7O)C(OC7OC(CO)C(O)C(O)C7O)C6O)C(C)(C)C5CCC43C)C2C1 (stereo not given),,77.9% [at 9.25 µM] (inactive)
